Measured values published in PubChem BioAssay (EPA / NIEHS).
Inconclusive results are not listed. Active and inactive are the calls of the source. How the source made its calls, unless noted: active means hit-call score of the fitted dose curve at least 0.9, where 1 is the maximum; inactive means score below 0.9.

Columns and labels:
[1] = CCTE_Shafer_MEA_acute_burst_percentage_mean: CCTE's Neural Acute Assay for Percentage of Spikes in a Burst, Shafer Lab (AID 2284017);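 on AC50: curve fitted for loss of signal so potency reflects decreased burst percentage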
How it was run: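 Well-level mean burst percentage from a 40-min recording after compound (0.03-40 uM) expressed as percent change from a 40-min baseline at 37C. Cultures: primary rat cortical neurons on MEA, dosed on DIV 13 or 15; fitted downward relative to DMSO.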

[2] = CCTE_Shafer_MEA_acute_per_network_burst_spike_number_mean: CCTE's Neural Acute Assay for Average Number of Spikes in a Network Burst, Shafer Lab (AID 2284019)
How it was run: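 Primary rat cortical neurons on 16-electrode MEA wells, DIV 13 or 15, 37 C; 40-min baseline then 40-min recording with compound (0.03-40 uM). Spikes per network burst (total spikes/number of bursts) expressed as percent change from baseline, DMSO reference.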

[3] = CCTE_Shafer_MEA_acute_per_network_burst_spike_number_std: CCTE's Neural Acute Assay for Standard Deviation of Number of Spikes in a Network Burst, Shafer Lab (AID 2284020);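 further: fitted for decrease in spike-number SD versus DMSO so actives lower it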
How it was run: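 Primary rat cortical neurons on 48-well MEAs (16 electrodes/well) recorded at DIV 13 or 15: 40-min baseline, then 40 min with compound (0.03-40 uM), 37 C. Value is percent change in SD of spikes per network burst, relative to DMSO.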

[4] = CCTE_Shafer_MEA_acute_per_network_burst_electrodes_number_mean: CCTE's Neural Acute Assay for Mean Number of Electrodes in a Network Burst, Shafer Lab (AID 2284021);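 further: curves fitted for decreases only so hits reduce electrodes per burst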
How it was run: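 Rat primary cortical neurons on 16-electrode MEA wells were recorded 40 min at baseline on DIV 13 or 15, then 40 min after compound (0.03-40 uM), at 37 C. Value is percent change per well, fitted in loss direction versus DMSO.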

[5] = biological target: Estrogen receptor (Homo sapiens) (UniProt P03372); assay: CCTE_Deisenroth_AIME_96WELL_LUC_Active: CCTE's 96-well Estrogen Receptor Transactivation Assay with AIME metabolic competence (ERTA luciferase; metabolism positive), Deisenroth Lab (AID 2284023; active means hit-call score of the fitted dose curve at least 0.9, where 1 is the maximum)
How it was run: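 Chemicals pre-incubated 2 h with alginate-immobilized phenobarbital/beta-naphthoflavone-induced male Sprague Dawley rat liver S9, then medium transferred to VM7Luc4E2 cells for 24 h luciferase read-out. 10-point series 0.002 - 200 uM; fitted relative to 17beta-estradiol.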

[6] = CCTE_Shafer_MEA_acute_cross_correlation_area: CCTE's Neural Acute Assay for Area of Cross Correlation, Shafer Lab (AID 2284024);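 further: area under pooled inter-electrode spike cross-correlation near zero lag as percent change from own baseline; curves fitted for loss of cross-correlation area so actives lower synchrony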
How it was run: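 Primary rat cortical neurons on 48-well MEA plates (16 electrodes/well) were recorded 40 min at baseline on DIV 13 or 15, then 40 min with compound (0.03-40 uM) at 37 C; cross-correlation area expressed as percent change from baseline.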

[7] = biological target: Estrogen receptor (Homo sapiens) (UniProt P03372); assay: CCTE_Deisenroth_AIME_96WELL_LUC_Inactive: CCTE's 96-well Estrogen Receptor Transactivation Assay without AIME metabolic competence (ERTA luciferase; metabolism negative), Deisenroth Lab (AID 2284025; active means hit-call score of the fitted dose curve at least 0.9, where 1 is the maximum)
How it was run: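 VM7Luc4E2 breast cells, luciferase read 24 h after dosing with medium pre-incubated 2 h on alginate-water lids (metabolism negative). 10-point series 0.002–200 uM, single technical replicate, n≥4; fit relative to 17beta-estradiol.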

[8] = CCTE_Shafer_MEA_acute_cross_correlation_HWHM: CCTE's Neural Acute Assay for Cross Correlation at Half Width at Half Maximum, Shafer Lab (AID 2284026);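 further: percent change per well from pre-dose baseline in spike cross-correlogram half width; hits are a decrease in cross-correlogram half width relative to DMSO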;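 on outcome: spontaneous network firing of rat primary cortical neurons on multiwell microelectrode arrays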
How it was run: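 Primary rat cortical neurons on 16-electrode MEA wells; 40-min baseline on DIV 13 or 15, then 40-min recording with compound (0.03-40 uM) at 37 C. HWHM of spike cross-correlogram expressed as percent change from baseline per well, DMSO reference.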

[9] = CCTE_Shafer_MEA_acute_synchrony_index: CCTE's Neural Acute Assay for Synchrony, Shafer Lab (AID 2284027);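 further: fitted for loss of signal so actives lower synchrony relative to DMSO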
How it was run: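 Readout is percent change in the unitless network synchrony index (0 low, 1 high) between a 40-min baseline and a 40-min recording in compound. Cultures were primary rat cortical neurons on MEAs, treated at 0.03-40 uM on DIV 13 or 15.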

[10] = CCTE_Deisenroth_AIME_96WELL_CTox_Active: Cytotoxicity Assessment (CTOX) in CCTE's 96-well Estrogen Receptor Transactivation Assay with AIME metabolic competence (metabolism positive), Deisenroth Lab (AID 2284028; active means hit-call score of the fitted dose curve at least 0.9, where 1 is the maximum)
How it was run: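 Chemicals (0.002–200 uM) were first incubated 2 h with alginate-immobilized phenobarbital/beta-naphthoflavone-induced male rat liver S9; conditioned medium then went onto VM7Luc4E2 cells for 24 h, with viability read by protease-substrate fluorescence, fitted bidirectionally.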

[11] = CCTE_Deisenroth_AIME_96WELL_CTox_Inactive: Cytotoxicity Assessment (CTOX) in CCTE's 96-well Estrogen Receptor Transactivation Assay without AIME metabolic competence (metabolism negative), Deisenroth Lab (AID 2284029; active means hit-call score of the fitted dose curve at least 0.9, where 1 is the maximum)
How it was run: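 Chemicals (0.002 - 200 uM, 10 points) incubated 2 h with alginate-water microspheres (no S9), then medium moved onto VM7Luc4E2 cells for 24 h. Viability by protease-substrate cleavage to fluorescent probe; bidirectional fitting.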

[12] = biological target: Estrogen receptor (Homo sapiens) (UniProt P03372); assay: CCTE_Deisenroth_AIME_384WELL_LUC_Active: CCTE's 384-well Estrogen Receptor Transactivation Assay with AIME metabolic competence (ERTA luciferase; metabolism positive), Deisenroth Lab (AID 2284030; active means hit-call score of the fitted dose curve at least 0.9, where 1 is the maximum)
How it was run: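 Test chemicals (10-point series, 0.002 - 200 uM) were preincubated 2 hours with alginate-immobilized phenobarbital/beta-naphthoflavone-induced male Sprague Dawley rat liver S9; conditioned medium then went onto VM7Luc4E2 breast cells for 24 hour. Luciferase gain-of-signal fitted relative to 17beta-estradiol.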

[13] = CCTE_Deisenroth_AIME_384WELL_CTox_Active: Cytotoxicity Assessment (CTOX) in CCTE's 384-well Estrogen Receptor Transactivation Assay with AIME metabolic competence (metabolism positive), Deisenroth Lab (AID 2284037; active means hit-call score of the fitted dose curve at least 0.9, where 1 is the maximum;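 further: activity means signal loss indicating cell death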)
How it was run: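 VM7Luc4E2 breast cells received medium pre-incubated 2 h with chemical over alginate microspheres holding induced male Sprague Dawley rat liver S9; viability read 24 h later by protease-substrate fluorescence. Loss of signal, bidirectional fit, 0.002–200 uM.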

[14] = CCTE_Deisenroth_AIME_384WELL_CTox_Inactive: Cytotoxicity Assessment (CTOX) in CCTE's 384-well Estrogen Receptor Transactivation Assay without AIME metabolic competence (metabolism negative), Deisenroth Lab (AID 2284039; active means hit-call score of the fitted dose curve at least 0.9, where 1 is the maximum;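 further: cell viability via live-cell protease substrate cleaved to fluorescent probe; cells exposed 24 h to medium preincubated 2 h with alginate-water beads without S9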)
How it was run: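 Fluorescent protease-substrate viability readout after 24 h exposure of VM7Luc4E2 cells to conditioned medium. Chemicals (0.002–200 uM) first sat 2 h over alginate-water beads, no S9. Data fitted bidirectionally, loss of signal meaning viability loss.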

[15] = biological target: Estrogen receptor (Homo sapiens) (UniProt P03372); assay: CCTE_Deisenroth_AIME_384WELL_LUC_Inactive: CCTE's 384-well Estrogen Receptor Transactivation Assay without AIME metabolic competence (ERTA luciferase; metabolism negative), Deisenroth Lab (AID 2284038; active means hit-call score of the fitted dose curve at least 0.9, where 1 is the maximum;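 further: hits raise estrogen receptor luciferase signal so potencies reflect agonists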)
How it was run: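 Metabolism-negative mode: chemicals (10-point, 0.002–200 uM) held 2 h with alginate-water microspheres, then conditioned medium applied to VM7Luc4E2 cells for 24 h. Luciferase induction referenced to 17beta-estradiol.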

Sequence of Estrogen receptor (Homo sapiens) (P03372 whole entry, looked up): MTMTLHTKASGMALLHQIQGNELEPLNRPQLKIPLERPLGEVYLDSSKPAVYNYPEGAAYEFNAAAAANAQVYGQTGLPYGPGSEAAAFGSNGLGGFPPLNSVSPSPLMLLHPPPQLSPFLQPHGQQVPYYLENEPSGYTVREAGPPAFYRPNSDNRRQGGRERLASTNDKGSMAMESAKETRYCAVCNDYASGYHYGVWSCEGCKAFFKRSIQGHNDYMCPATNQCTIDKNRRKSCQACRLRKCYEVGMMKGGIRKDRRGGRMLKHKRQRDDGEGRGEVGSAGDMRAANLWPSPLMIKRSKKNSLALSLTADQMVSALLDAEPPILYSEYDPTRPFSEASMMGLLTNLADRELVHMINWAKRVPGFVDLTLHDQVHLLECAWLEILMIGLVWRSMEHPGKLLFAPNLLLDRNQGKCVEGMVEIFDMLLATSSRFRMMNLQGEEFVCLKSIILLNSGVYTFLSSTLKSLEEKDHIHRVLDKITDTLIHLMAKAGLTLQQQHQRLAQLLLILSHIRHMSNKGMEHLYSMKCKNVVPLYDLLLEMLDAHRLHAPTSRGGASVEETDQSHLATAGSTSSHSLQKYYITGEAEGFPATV

## Oc1ccc(O)cc1
[1]
  outcome: inactive
[2]
  outcome: inactive
[3]
  outcome: inactive
[4]
  outcome: inactive
[5]
  AC50: 50.2 µM (active)
[6]
  outcome: inactive
[7]
  AC50: 71.8 µM (active)
[8]
  outcome: inactive
[9]
  outcome: inactive
[10]
  outcome: inactive
[11]
  outcome: inactive

## CC1=C(C)S(=O)(=O)CCS1(=O)=O
[1]
  outcome: inactive
[2]
  outcome: inactive
[3]
  outcome: inactive
[4]
  outcome: inactive
[6]
  outcome: inactive
[8]
  outcome: inactive
[9]
  outcome: inactive
[12]
  outcome: inactive
[13]
  AC50: 172 µM (active)
[14]
  AC50: 100 µM (active)

## CCCCC(CC)COP(=O)(OCC(CC)CCCC)OCC(CC)CCCC (stereo not given)
[1]
  outcome: inactive
[2]
  outcome: inactive
[3]
  outcome: inactive
[4]
  outcome: inactive
[6]
  outcome: inactive
[8]
  outcome: inactive
[9]
  outcome: inactive

## Cc1cc(SC2=C(O)C[C@@](CCc3ccc(N)cc3)(C(C)C)OC2=O)c(C(C)(C)C)cc1CO
[1]
  outcome: inactive
[2]
  outcome: inactive
[3]
  outcome: inactive
[4]
  outcome: inactive
[6]
  AC50: 20 µM (active)
[8]
  outcome: inactive
[9]
  outcome: inactive

## NC(=Nc1ccccc1)Nc1ccccc1
[1]
  AC50: 29.5 µM (active)
[2]
  outcome: inactive
[3]
  outcome: inactive
[4]
  outcome: inactive
[6]
  outcome: inactive
[8]
  AC50: 20 µM (active)
[9]
  outcome: inactive

## O=C(O)CC(O)(CC(=O)O)C(=O)O
[12]
  outcome: inactive
[13]
  outcome: inactive
[15]
  outcome: inactive
